Measured values reported in PubChem BioAssay AID1220 (Sanford-Burnham Center for Chemical Genomics, 2008).
Screen size: about 190,000 compounds; about 1,300 (0.68%) were called active. The sample holds actives, similar compounds and a random draw of the others, so the mix is not that of the screen. Values without a mark were called inactive. Rule as the data show it: active = inhibition above about 50%; inactive = the rest.

These compounds were tested against Mannose-6-phosphate isomerase (Homo sapiens) (UniProt P34949) (assay: MPI inhibition at elevated mannose 6-phosphate – biochemical, fluorescence intensity, high mannose 6-phosphate, primary screen (AID 1220)). Details: recombinant PMI enzyme, coupled fluorescence intensity; at 20 µM; stronger effect = higher value.
Sequence of Mannose-6-phosphate isomerase (Homo sapiens) (P34949 whole entry, looked up): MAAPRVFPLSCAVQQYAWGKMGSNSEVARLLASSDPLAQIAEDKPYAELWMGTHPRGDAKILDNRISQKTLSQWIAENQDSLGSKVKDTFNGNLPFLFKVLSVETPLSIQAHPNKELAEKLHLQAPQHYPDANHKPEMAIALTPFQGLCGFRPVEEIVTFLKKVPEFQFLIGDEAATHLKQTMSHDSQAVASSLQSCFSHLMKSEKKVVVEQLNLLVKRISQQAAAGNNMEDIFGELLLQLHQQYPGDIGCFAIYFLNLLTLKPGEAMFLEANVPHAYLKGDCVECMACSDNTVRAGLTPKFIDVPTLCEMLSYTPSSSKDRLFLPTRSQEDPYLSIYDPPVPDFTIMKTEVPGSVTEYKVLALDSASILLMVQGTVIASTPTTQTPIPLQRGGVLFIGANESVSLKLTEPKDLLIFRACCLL

Row | SMILES | inhibition
1 | O=c1cc(CO)oc(C(Nc2cccc(C(F)(F)F)c2)c2ccccn2)c1O (centres undefined) | 43.6%
2 | CCCCOc1ccc(C(=S)N2CCC(C(N)=O)CC2)cc1 | 9.1%
3 | O=C(COC(=O)COc1ccccc1[N+](=O)[O-])NC1CCCC1 | -5.1%
4 | CCn1c(N)nc2c1c(=O)n(C)c(=O)n2C | -1.8%
5 | Cn1ccc(C(=O)OCC(=O)Nc2cccc3ccccc23)n1 | 0.8%
6 | O=C(O)CCCC(=O)Nc1ccccc1C(=O)N1CCOCC1 | -1.4%
7 | COc1cc(Sc2ccc(C)cc2)c(OC)cc1N | 67.2% (active)
8 | O=C(NC1CCCc2ccccc21)c1ccc(CNc2c(N3CCOCC3)c(=O)c2=O)cc1 (centres undefined) | -6.9%
9 | Cc1cccc(/C=N\Nc2nnc(-c3ccccc3)c(=O)[nH]2)c1 | 7.5%
10 | Cc1cc(NC(=O)c2c(F)cccc2F)n(-c2nc3ccccc3[nH]2)n1 | 3%
11 | CN(Cc1cccnc1)C(=O)CC1C(=O)NCCN1Cc1ccc(-c2ccccc2)cc1 (centres undefined) | 8.9%
12 | CCOC(=O)c1c(-c2ccco2)csc1N | 57.9% (active)
13 | O=C1c2ccccc2C(Nc2ccc3c(c2)OCO3)N1Cc1ccc2c(c1)OCO2 (centres undefined) | 23.7%
14 | COc1cc(C2C(C#N)=C(N)OC3=C2C(=O)CC(C)(C)C3)c([N+](=O)[O-])cc1OC (centres undefined) | 49.6%
15 | CC1(C)CC2CC(C)(CN2Cc2c(O)ccc3ccccc23)C1 (centres undefined) | 66.3% (active)
16 | CCNC(=S)Nc1cc(OCC)c(N2CCOCC2)cc1OCC | 58% (active)
17 | O=C(Nc1ccc(N=Nc2ccccc2)c(NC(=O)C2CCCO2)c1)C1CCCO1 (centres undefined) | 9%

Row | SMILES | inhibition
18 | Cc1onc(-c2c(Cl)cccc2Cl)c1C(=O)NCCCN1CCOCC1 | -0.3%
19 | O=C(CSc1c2c(nc3cc(Cl)ccc13)CCCC2)NCCN1CCOCC1 | 2.2%
20 | CCN1CCN(C(=O)Nc2ccc(OC)cc2OC)CC1 | 34.3%
21 | CCN(CC)c1ccc(C=Nc2cc(C)ccc2C)c(O)c1 | 58.3% (active)
22 | CCOC(=O)c1ccc(NC(=O)c2n[nH]c(=O)c3ccccc23)cc1 | -0.1%
23 | CCOC(=O)C1CCCN(C(=O)c2ccc(C)cc2O)C1 (centres undefined) | 1.2%
24 | O=C(c1cccc(F)c1F)N1CCCC1 | -8.2%
25 | Cc1ccc(C)c(N2CCN(CCCNC(=O)Cn3cccc3C(=O)c3ccccc3)CC2)c1 | -7.6%
26 | Oc1c(C(c2ccc(Cl)cc2)N2CCCC2)cc(Cl)c2cccnc12 (centres undefined) | 44.8%
27 | CCOc1ccc(NC(=O)NC2CCOC(C)(C)C2)cc1 (centres undefined) | 11.5%
28 | COc1ccc(N=CC2=C(O)c3ccccc3C2=O)cc1 | 5.6%
29 | Cc1ccc(S(=O)(=O)N(C)C)cc1NC(=O)COC(=O)c1n[nH]c(=O)c2ccccc12 | -8%
30 | COc1ccc(NC(=S)Nc2ccc3nsnc3c2)cc1 | 47%
31 | N#CC1=C(N)OC2=C(C(=O)CCC2)C12CCN(C(=O)OCc1ccccc1)CC2 | -6.7%
32 | CCCn1cc(S(=O)(=O)CC(=O)Nc2ccc(OCC)cc2)c2ccccc21 | 17.3%
33 | COC(=O)c1ccc(NC(=O)Nc2ccccc2F)cc1 | 11%
34 | COc1ccccc1NC(=O)Nc1cc(NC(=O)Nc2ccccc2OC)c(C)nc1C | -9.6%
